Laboratory results taken from PubChem BioAssay (NCI).
This is part of a sample that, as a whole, favours compounds with a hit. Of some 83,000 tested, about 20% had one in any assay.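 Interpretation: 100, growth as untreated; towards 0, rising growth inhibition; 0, no net growth; 0 to -100, cell death. Compounds scoring below 10 were considered active.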 The source made the active and inactive calls.

The molecules below were run on NCI-H322M lung (assay: NCI-60 one-dose screen, 48 h (100 = growth as untreated, 0 = no growth, -100 = all killed)). Details: 10 µM unless noted.
Protocol: Growth inhibition of the NCI-H322M human Non-Small Cell Lung tumor cell line is measured as a screen for anti-cancer activity. Cells are grown in 96 well plates and exposed to the test compound for 48 hours. Compounds are tested at a single concentration, which is 10^-5 M for most compounds. The reported endpoint is percent growth (GI% or GIPRCNT), where numbers from 0 - 100% represent growth inhibition, and numbers from -100% - 0 represent cell death. For example, a value of 40 represents 60% growth inhibition. A value of 0 means no net growth occurred over the course of the experiment. A value of -40 indicates 40% of cells at the beginning of the experiment died by the end of the experiment. A value of -100 means all cells are dead at the end of the experiment.
NCI-60 Human Tumor Cell Lines Screen was performed using the standard one-dose NCI protocol, which is described in more detail at https://dtp.cancer.gov/discovery_development/nci-60/default.htm.
Compounds with GIPRCNT values below 10 were considered active. Activity score was based on GIPRCNT using the following formula: […]
Score is 0 for GIPRCNT values of 100 or above, 50 for GIPRCNT values of 0, and 100 for GIPRCNT values of -100.
For `O=C(NNc1nc2cc(F)cc(F)c2n2cccc12)c1cccnn1`, the growth was 28.4% (inactive). With `CC1(C)CC[C@]2(C(=O)NCCCCCCN(CCCN)CCCN)CC[C@]3(C)C(=CC[C@@H]4[C@@]5(C)CC[C@H](O)C(C)(C)[C@@H]5CC[C@]43C)[C@@H]2C1` the growth was 95.1% (inactive). For `Brc1cccc(-c2cc(-c3ccc4c(c3)OC=CO4)[nH]n2)c1`, the growth was 49.8% (inactive). `CN(C)S(=O)(=O)c1ccc(-c2nc(C(Cl)Cl)nc3cc(-c4ccc(F)cc4)nn23)cc1` was tested, and the growth was 31% (inactive). In the case of `CC(=C(c1ccc(OCCN(C)C)cc1)c1ccc(OCCN(C)C)cc1)c1ccc(Cl)cc1`, the growth is reported as -3.42% (active). In the case of `C1=CC(c2nn3c(-c4ccccc4)nnc3s2)=Cc2ccccc2O1`, the growth is reported as 96.3% (inactive). `CN1CCN(Cc2ccc(NC(=O)c3cncc(C#Cc4cnc5ccc(OCCCS(C)(=O)=O)nn45)c3)cc2C(F)(F)F)CC1` was tested, and the growth was -16.6% (active). With `Cc1[nH]c(C(=O)Nc2ccc(C(=O)NCC3CCNCC3)cc2OC(C)C)c(Cl)c1Cl` the growth was 92.1% (inactive). In the case of `N#Cc1c(-c2cccs2)cc(-c2cnccn2)nc1SCC(=O)N/N=C/c1ccncc1`, the growth is reported as 116% (inactive). For `O=C(CSc1nnc(-c2ccc(Cl)cc2)n1-c1ccccc1)Nc1ccccc1Cl`, the growth was 66.2% (inactive). `CNC(=O)c1cc(-n2ccc3cc(NC(=O)Nc4ccc(N5CCN(C)CC5)c(C(F)(F)F)c4)ccc32)ccn1` was tested, and the growth was 85.4% (inactive). For `Cc1ccc2c(n1)C(=O)C(Cl)=C(Nc1ccc(C#N)cc1)C2=O`, the growth was 109% (inactive). `COc1ccc2c(c1)c(-c1nc(N)nnc1-c1c[nH]c3ccccc13)cn2C` was tested, and the growth was 57.3% (inactive). With `Cc1ccc2c(n1)C(=O)C(Cl)=C(Nc1cccc(C(F)(F)F)c1)C2=O` the growth was 108% (inactive). For `Nc1cc(C(=O)N/N=C\c2ccc(OC(F)F)c(OC3CCCC3)c2)nn1CC(O)c1ccccc1` (stereo not given), the growth was 103% (inactive). In the case of `Cc1ccccc1N1CCN(C2=C(Cl)C(=O)c3ncccc3C2=O)CC1`, the growth is reported as 89.9% (inactive). With `O=C1[C@@H]2Cc3c([nH]c4ccccc34)[C@@H](c3ccc(Cl)cc3)N2C(=O)CN1C1CCN(Cc2ccccc2)CC1` the growth was 87.2% (inactive). In the case of `CCc1cc2c(cc1Cl)nc1c(=O)[nH]c(=O)nc-1n2CCOCC(C)(C)C`, the growth is reported as 63.7% (inactive). In the case of `Cc1ccc(NC2=C(Cl)C(=O)c3nc(C)ccc3C2=O)c(C)c1`, the growth is reported as 36.7% (inactive). For `C=C(C)[C@@H]1CC[C@]2(C(=O)O)CC[C@]3(C)[C@H](CC[C@@H]4[C@@]5(C)C/C(=C/c6ccccn6)C(=O)C(C)(C)[C@@H]5CC[C@]43C)[C@@H]12`, the growth was 44.3% (inactive). In the case of `O=C(Nc1ccc(N2CCOCC2)cc1)Nc1ccc2c(ccn2C(=O)c2cccc(F)c2)c1`, the growth is reported as 92.5% (inactive). For `C#CCOc1cccc(-c2nc(N)nc(Nc3ccccc3SSc3ccccc3Nc3nc(N)nc(-c4cccc(OCC#C)c4)n3)n2)c1`, the growth was 80.9% (inactive). For `Cc1ccc(S(=O)(=O)NCCCNc2nccc(-c3[nH]c(-c4ccccc4)nc3-c3ccc(F)c(O)c3)n2)cc1`, the growth was 109% (inactive). With `N#Cc1c(-c2cccs2)cc(-c2cnccn2)nc1SCC(=O)N/N=C/c1ccccc1` the growth was 63.5% (inactive). With `CCN(CC)c1ccc(/C=N/NC(=O)c2ccc(NS(C)(=O)=O)cc2)c(O)c1` the growth was 25.2% (inactive). For `Cc1ccc2c(n1)C(=O)C(Cl)=C(Nc1ccc(C)c(C)c1)C2=O`, the growth was 60.9% (inactive). In the case of `CNC(=O)Nc1ccc(Nc2cc(-c3ccc(-n4cccn4)cc3)[nH]n2)c(C)c1`, the growth is reported as 101% (inactive). With `COc1ccccc1N1CCN(C2=C(Cl)C(=O)c3ncccc3C2=O)CC1` the growth was 92.4% (inactive). With `Nc1ncc(-c2ccc3ncnc(NCc4ccccc4)c3c2)cn1` the growth was 8.77% (active). In the case of `CN1CCN(Cc2ccc(NC(=O)c3cncc(C#Cc4cnc5ccc(N)nn45)c3)cc2C(F)(F)F)CC1`, the growth is reported as 12.4% (inactive). `CCCc1[nH]c(-c2cc(N)ccc2Cl)c2c1C(=O)CCCC2` was tested, and the growth was 89.1% (inactive). In the case of `CN1CCN(c2ccc(C(=O)/C=C/c3cc(F)cc(C(F)(F)F)c3)cc2)CC1`, the growth is reported as 78.9% (inactive). `Cc1nc(/N=C(N)/N=C(\N)c2cccc(Br)c2)sc1C` was tested, and the growth was 86.2% (inactive). For `NC(=O)n1c(=O)n(-c2cccc(C(F)(F)F)c2)c(=O)c2cc(-c3ccc(F)cc3F)ccc21`, the growth was 0.936% (active). In the case of `CC1=C(SCC(=O)OCCCCCC(C)C)C(=O)c2ccccc2C1=O`, the growth is reported as 100% (inactive). With `C#CCN(C)CCCOc1ccc(NCc2ccc(/C=C/C(=O)NO)cc2)cc1Cl` the growth was 9.85% (active). In the case of `Cn1c(SCC(=O)c2ccco2)nc2ccccc2c1=O`, the growth is reported as 91.8% (inactive). `Clc1ccc2[nH]cc(-c3cncn3CCc3ccc4c(c3)OCO4)c2c1` was tested, and the growth was 75.5% (inactive). With `O=C(COc1ccc(/C=C2\C(=O)Nc3ccc(F)cc32)cc1)Nc1ccccc1` the growth was 99.3% (inactive). In the case of `COC(=O)c1ccc(NC2=C(Cl)C(=O)c3nc(C)ccc3C2=O)cc1`, the growth is reported as 101% (inactive).
